# Results from PubChem BioAssay AID1814 (Broad Institute, 2009).
# The whole screen tested about 300,000 compounds, of which about 22,000 (7.3%) were called active. Another 2% or so got no clear call; they are omitted. The full list was thinned out, with actives kept by preference. Values without a mark were called inactive. Rule as the data show it: active = activity score below about -60%; inconclusive = mostly about -28% to -61%; inactive = positive scores.
# Test: Activators working through SNCA 5'UTR binding (MLPCN) (AID 1814)
# Details: alpha-synuclein 5'UTR reporter, activators screen; hits give low values; tested at 7.5 µM
row,Compound,activity score
1,COc1ccc(CCc2nc(-c3cccs3)no2)cc1,-148% (active)
2,O=C(NCCc1c[nH]c2ccccc12)c1cc2ccccc2oc1=O,-188% (active)
3,Cc1ccc(-c2csc(NC(=O)C3=COCCO3)n2)cc1C,-176% (active)
4,O=C(O)c1ccccc1CSc1nc2ccccc2s1,-62.9% (active)
5,c1cnc(Nc2nc(-c3ccc4ccccc4c3)cs2)nc1,-125% (active)
6,Cc1ccc(C)c(NC(CC(=O)c2ccccc2)C(=O)OCC(=O)c2cccs2)c1 (stereo unspecified),-96.3% (active)
7,COc1ccc(Cn2c(-c3ccc(Cl)cc3)c[n+]3ccccc23)cc1,-155% (active)
8,Cc1nc(NC(=O)c2ccc3c(c2)OCCO3)ccc1Br,-116% (active)
9,CCCCSc1nc2ccccc2[nH]1,-86.8% (active)
10,Cc1cccc(-n2ncc(Cl)c(Cl)c2=O)c1,-220% (active)
11,COc1ccc(C(=O)NC(=S)NC2CCCCC2)cc1,-137% (active)
12,CSc1ccccc1NC(=O)c1cnc2sc(C)cn2c1=O,-129% (active)
13,Cc1cccc(N2C(=O)C3C(c4ccccc4)OC4(C(=O)c5ccccc5C4=O)C3C2=O)c1 (stereo unspecified),-66.3% (active)
14,CCn1nccc1C(=O)Nc1ccc(Cl)c(Cl)c1,-89.2% (active)
15,CN1CCN(C2Cc3ccc(Cl)cc3Sc3ccc(F)cc32)CC1 (stereo unspecified),104%
16,Cc1c(C(=O)N2CCCc3ccccc32)oc2ccccc12,-96.2% (active)
17,O=C(Cc1cccc2ccccc12)NNC(=O)Nc1ccc(Cl)cc1,-112% (active)
18,COc1ccc(Cc2nnc(N/N=C/c3ccccc3O)[nH]c2=O)cc1OC,91.4%
19,CN(C)S(=O)(=O)c1ccc2oc(SCC(=O)Nc3ccccc3F)nc2c1,-147% (active)
20,O=C(Nc1ccc2c(c1)OCO2)C1CC(c2c(F)cccc2Cl)=NO1 (stereo unspecified),-147% (active)
21,Fc1ccc(/C=N/Nc2nc(-c3cccnc3)nc3ccccc23)cc1,-70.9% (active)
22,COc1cc(CN2CCC(C(N)=O)CC2)ccc1OCc1ccccc1,-111% (active)

row,Compound,activity score
1,O=[N+]([O-])c1cccc(/C=N/Nc2ncc(Br)cn2)c1,-194% (active)
2,COc1ccc(-c2nc(-c3ccccc3)no2)c(OC)c1,68.9%
3,O=C(CCc1ccccc1)Nc1cccc(-c2nnc(-c3ccco3)o2)c1,-74.1% (active)
4,Cc1cc(-n2nc(C)cc2C)n2ncc(-c3ccccc3)c2n1,-73.6% (active)
5,O=C(NCc1ccccn1)c1cc(-c2ccccc2Cl)on1,-99.8% (active)
6,O=C(Nc1ccccc1)c1ccccc1NC(=O)C(F)(F)F,-85.9% (active)
7,CC(C)n1cnc2c(Nc3cccc(Cl)c3)nc(N(CCO)CCCO)nc21,64.7%
8,COc1ccc(C(=O)Nc2sc(C)c(C)c2CN2CCOCC2)cc1,-83.7% (active)
9,Cc1ccc(OC(=O)c2c(C)nn(-c3ccccc3)c2C)cc1,-131% (active)
10,Cc1ccc(-c2csc(-c3c[nH]c4ccccc34)n2)cc1,-164% (active)
11,CC(C)(C)c1ccc(/C=C/C(=O)Nc2ncccn2)cc1,-155% (active)
12,Cc1ccc(NC(=O)C(=O)NCc2ccco2)c(C)c1,-101% (active)
13,Cc1ccc(C(=O)NC(=S)Nc2ccccc2C)cc1,-122% (active)
14,Brc1ccc(C2CC(c3ccccc3)=Nc3ccccc3N2)cc1 (stereo unspecified),-141% (active)
15,Cc1ccc2nc(Nc3ccccc3)cc(C)c2c1,-82.2% (active)
16,CNS(=O)(=O)c1ccc(NC(=O)Nc2ccc3c(c2)OCO3)cc1,-63.6% (active)
17,COc1cc(NC(=O)Nc2ccc(C)cc2)cc([N+](=O)[O-])c1,-141% (active)
18,COc1ccc(NC(=O)c2c(C)oc3c2CCCC3)cc1,-64.6% (active)
19,COc1cccc(/C=N/Nc2ccc(Cl)nn2)c1,-168% (active)
20,COc1ccc(-c2noc(-c3cccc(OC)c3OC)n2)cc1OC,-193% (active)
21,Clc1ccc(-c2nnc(SCc3nc4ccccc4s3)o2)cc1,-162% (active)
22,CC(C)[C@@H]1COC(c2cccc(C3=N[C@H](C(C)C)CO3)c2)=N1,-152% (active)

row,Compound,activity score
1,CN(C)c1nc(=Nc2cccc(Cl)c2)ss1,-64.3% (active)
2,N#Cc1ccccc1NC(=O)c1ccc2c(c1)OCO2,-87.9% (active)
3,O=C(NC1=NCCS1)c1ccc(Cl)s1,-112% (active)
4,N/C(=N\OC(=O)c1ccc2c(c1)OCO2)c1ccc(Br)cc1,-162% (active)
5,Cc1nn(C(=O)c2ccoc2C)c(N)c1-c1ccccc1,-109% (active)
6,CCCC1(C(=O)OC)NC(c2ccco2)C2C(=O)N(C)C(=O)C21 (stereo unspecified),27.8%
7,Cc1c(C(=O)Nc2ccccc2)sc2nc3n(c(=O)c12)CCCCC3,-136% (active)
8,O=C(Nc1cccc(-c2nc3ncccc3o2)c1)c1ccco1,-72.9% (active)
9,Cc1c(NC(=O)c2coc(=O)c(Br)c2)c(=O)n(-c2ccccc2)n1C,-75.7% (active)
10,CC1=CC(=C(C#N)c2nc3ccccc3s2)C=C(C)N1c1ccc(F)cc1F,-123% (active)
11,Clc1ccc(N/N=C/c2cccs2)nn1,-131% (active)
12,O=C(CNC(=O)c1ccccc1F)c1ccc(Br)cc1,-97.5% (active)
13,COC(=O)c1ccc(NC(=O)Nc2ccc(C)cc2)cc1,-81.9% (active)
14,Cc1ccc(-n2nc(C)c(/C=N/NC(=O)c3cccs3)c2Cl)cc1,-87.3% (active)
15,Cc1ccc(C(=O)Nc2ccc(C)c(S(=O)(=O)N(C)C)c2)s1,-185% (active)
16,Cc1ccc2nc(-c3ccncc3)cc(C(=O)Nc3ccc(OC(F)F)cc3)c2c1,67.6%
17,Cc1cc(C(=O)N/N=C\C(Br)=C\c2ccccc2)c(C)o1,-124% (active)
18,COc1ccc2cc(C(=O)NCC3CCCO3)[nH]c2c1 (stereo unspecified),-90.6% (active)
19,O=C(/C=C/Sc1ncn[nH]1)c1ccc(Cl)cc1,-73.9% (active)
20,CC(C)c1ccc(Nc2ncccc2C#N)cc1,-111% (active)
21,CCSc1nnc(-c2cc3c(s2)-c2ccccc2CC3)o1,-102% (active)
22,Nc1ccc(N=Nc2ccccc2Cl)c(N)n1,-165% (active)

row,Compound,activity score
1,C=CCOc1ccc(/C=C2\SC(=S)N(CCC(=O)O)C2=O)cc1,80%
2,COC(=O)CCC(=O)N1CCCC(CO)(Cc2ccccc2)C1 (stereo unspecified),-124% (active)
3,Cc1ccccc1NC(=O)CCOc1ccccc1,-74.9% (active)
4,CCOc1ccc(NC(=O)Nc2cc(C)ccc2OC)cc1,-78.4% (active)
5,CCc1noc(C)c1C(=O)Nc1nc2ccc(OC)cc2s1,-85% (active)
6,CCN(CC)C(=O)c1sc2nc(-c3ccccc3)ccc2c1N,-178% (active)
7,Fc1ccc2nc(Nc3nc4c(s3)CCCC4)sc2c1,-206% (active)
8,Cc1ccc(C(=O)Nc2ccc3c(c2)OCO3)cc1S(=O)(=O)N1CCCCC1,-66.6% (active)
9,Cc1ccc(NC(=O)OCc2cncs2)cc1,-112% (active)
10,Cc1ccc(/C=N/NC(=O)CSc2nc3ccccc3o2)cc1,-108% (active)
11,Cc1sc(NC(=O)c2ccc3ncsc3c2)c(C(N)=O)c1C,-130% (active)
12,O=C(NNC(=O)c1ccc(Cl)cc1Cl)c1cccs1,-115% (active)
13,Oc1ccccc1-c1cc(-c2ccc(Cl)cc2)n[nH]1,-126% (active)
14,C=CCN(CC=C)S(=O)(=O)c1ccc(C(=O)Nc2sc3c(c2C(N)=O)CCCCC3)cc1,-70.1% (active)
15,CN1CCN(/N=C/c2ccc(-c3ccc([N+](=O)[O-])cc3)o2)CC1,-128% (active)
16,COc1cccc(C(=O)Nc2ccc(N3CCCC3)cc2)c1,-189% (active)
17,Oc1ccc(Br)cc1/C=N/Nc1ccccn1,66.4%
18,Cc1ccccc1C(=O)Nc1ccc(N2CCCCCC2)cc1,-160% (active)
19,COc1ccc2ccccc2c1CNCc1ccccn1,-104% (active)
20,COc1ccc(NC(=O)CS(=O)(=O)c2ccccc2)cc1,-62.5% (active)
21,O=C1CCCc2c1[nH]c1ccc(Br)cc21,89%
22,Cc1sc(NC(=O)C2=COCCO2)c(C#N)c1C,-110% (active)

row,Compound,activity score
1,COc1ccc(Cc2n[nH]c(=S)n2NC(=O)Nc2ccc(C)cc2)cc1,-75.9% (active)
2,O=C(NCc1ccccn1)c1cc2ccccc2oc1=O,-79.8% (active)
3,O=C(Nc1nnc(-c2ccccc2F)s1)c1ccccc1F,-172% (active)
4,NC(=O)c1sc2nc3c(c(-c4ccccc4)c2c1N)CCC3,56.2%
5,COc1cc2ccccc2cc1C(=O)Nc1ccncc1,-70.2% (active)
6,CSc1nc(N(C)NC(=O)c2cccc(C)c2)c2ccccc2n1,114%
7,Cc1ccc(OCC(=O)Nc2ccc(-c3nc4ncccc4o3)cc2)cc1,-85.6% (active)
8,COc1ccc(-c2nnc(SCc3cccnc3)o2)cc1,-128% (active)
9,O=S(=O)(c1ccc(F)cc1)n1ccc(-c2cnc(-c3ccccc3)s2)n1,-138% (active)
10,O=C(CSc1nc2ccccc2[nH]1)c1cccs1,-160% (active)
11,CCC(=O)Nc1ccc(-c2ccc(N3CCCCC3)nn2)cc1,-132% (active)
12,Cc1cccc(NC(=O)/C=C/c2ccc3c(c2)OCO3)n1,-88% (active)
13,COc1ccc(NC(=O)ON=C2c3ccccc3-c3ccccc32)cc1,-102% (active)
14,CCN1CCN(c2cc3nc(C)n(Cc4ccccc4)c(=O)c3cc2NC(=O)c2ccccc2F)CC1,65.1%
15,O=C1c2ccccc2NC(c2ccc(-c3cccc(Cl)c3)o2)N1O (stereo unspecified),-145% (active)
16,O=C(Nc1ccc([N+](=O)[O-])cc1)C1CC12CCC2 (stereo unspecified),-78.2% (active)
17,CCCc1cc(=O)[nH]c(SCC(=O)c2c(N)n(CC(C)C)c(=O)n(C)c2=O)n1,88.3%
18,Cc1cccc(CSc2ccc(-c3cccs3)nn2)c1,-110% (active)
